Assay in all cases: HT-SELEX; high values mean tight binding
Conditions in all cases: protein: recombinant; vector His6-GST; dsDNA, one strand shown

One assay has as its target T1, SALL4 ZFC4 WT (HT-SELEX) (Mus musculus, UniProt Q8BX22 870-940).
T1 sequence: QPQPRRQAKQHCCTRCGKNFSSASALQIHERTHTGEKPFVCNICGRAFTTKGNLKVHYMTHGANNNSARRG
The method, boiled down: (§1)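 Each canonical k-mer's binding signal is its read fraction expressed as fold change over the initial random library. Reads came from MiSeq sequencing, scanned for 6-mers, after up to 6 triplicate cycles in which purified recombinant mouse SALL4 zinc finger cluster 4 (residues 870–940, 1 µg) bound library DNA (1.5 µg first cycle, 200 ng later) in 100 µl of 10 mM Tris–HCl pH 7.5, 50 mM NaCl, poly(dI-dC), DTT for 10 min at room temperature. Complexes were then Ni2+ bead-captured, washed, PCR-amplified and reselected.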

Assay [1] addresses T2, SALL4 ZFC4 R900W (HT-SELEX) (Mus musculus, UniProt Q8BX22 870-940, R900W).
T2 sequence: T1 sequence with R31W
The method, boiled down:
as §1

For assay [2], the target named is T3, SALL4 ZFC4 G921D (HT-SELEX) (Mus musculus, UniProt Q8BX22 870-940, G921D).
T3 sequence: T1 sequence with G52D
The gist of the method:
as §1

Positions count from the first letter of the chain named.

For 30 sequences, binding signal results are on record in PMC9838217, “Structure of SALL4 zinc finger domain reveals link between AT-rich DNA binding and Okihiro syndrome”.

ACTAGC: the binding signal with SALL4 ZFC4 WT (HT-SELEX) was determined as 0.648 ± 0.0227 fold-change vs cycle 0; in assay [1], 0.764 ± 0.0235 fold-change vs cycle 0; in assay [2] it was 0.825 ± 0.0195 fold-change vs cycle 0.
ATTATA: the binding signal with SALL4 ZFC4 WT (HT-SELEX) came out at 4.99 ± 0.594 fold-change vs cycle 0; in assay [1], 2.65 ± 0.265 fold-change vs cycle 0; in assay [2], 2.25 ± 0.311 fold-change vs cycle 0.
In the same order, the values of ACTCAA are 1.26 ± 0.086 fold-change vs cycle 0, 1.42 ± 0.0689 fold-change vs cycle 0 and 1.35 ± 0.0924 fold-change vs cycle 0.
The matching figures for CTACCA: 0.775 ± 0.0319 fold-change vs cycle 0, 0.894 ± 0.00977 fold-change vs cycle 0 and 0.96 ± 0.00989 fold-change vs cycle 0.
For the sequence TAGACA, the binding signal with SALL4 ZFC4 WT (HT-SELEX) was determined as 1.18 ± 0.0561 fold-change vs cycle 0; in assay [1], 1.3 ± 0.0829 fold-change vs cycle 0; in assay [2], 1.28 ± 0.0805 fold-change vs cycle 0.
TACGAA: the values for the binding signal (with SALL4 ZFC4 WT (HT-SELEX); in assay [1]; in assay [2]) were 1.17 ± 0.0583 fold-change vs cycle 0, 1.27 ± 0.067 fold-change vs cycle 0 and 1.22 ± 0.0855 fold-change vs cycle 0, respectively.
Consider CGAAAA, for which the binding signal was determined as 0.827 ± 0.0572 fold-change vs cycle 0 with SALL4 ZFC4 WT (HT-SELEX), 0.851 ± 0.0107 fold-change vs cycle 0 in assay [1] and 0.912 ± 0.0336 fold-change vs cycle 0 in assay [2].
As for CACACC, the figures for the binding signal (in the assay with SALL4 ZFC4 WT (HT-SELEX); in assay [1]; in assay [2]) were 0.375 ± 0.0351 fold-change vs cycle 0, 0.468 ± 0.0362 fold-change vs cycle 0 and 0.561 ± 0.0498 fold-change vs cycle 0, respectively.
AAGCCA: the binding signal in the assay with SALL4 ZFC4 WT (HT-SELEX) came to 0.541 ± 0.0136 fold-change vs cycle 0; in assay [1], 0.628 ± 0.0233 fold-change vs cycle 0; in assay [2], 0.751 ± 0.0535 fold-change vs cycle 0.
For the sequence CTTGAC, the values for the binding signal (in the assay with SALL4 ZFC4 WT (HT-SELEX); in assay [1]; in assay [2]) were 0.777 ± 0.0347 fold-change vs cycle 0, 0.934 ± 0.0128 fold-change vs cycle 0 and 0.981 ± 0.0363 fold-change vs cycle 0, respectively.
The matching figures for GGCATA: 0.502 ± 0.0157 fold-change vs cycle 0, 0.562 ± 0.025 fold-change vs cycle 0 and 0.668 ± 0.0401 fold-change vs cycle 0.
Take ATAAAG: the binding signal in the assay with SALL4 ZFC4 WT (HT-SELEX) was 2.23 ± 0.104 fold-change vs cycle 0; in assay [1], 2.12 ± 0.11 fold-change vs cycle 0; in assay [2], 1.79 ± 0.17 fold-change vs cycle 0.
The matching figures for CGAAGA: 0.723 ± 0.0365 fold-change vs cycle 0, 0.802 ± 0.0443 fold-change vs cycle 0 and 0.859 ± 0.0315 fold-change vs cycle 0.
The matching figures for CCACTC: 0.468 ± 0.0131 fold-change vs cycle 0, 0.5154 ± 0.00212 fold-change vs cycle 0 and 0.62 ± 0.0734 fold-change vs cycle 0.
In the same order, the values of GAAAAA are 1.86 ± 0.136 fold-change vs cycle 0, 1.6 ± 0.0749 fold-change vs cycle 0 and 1.47 ± 0.105 fold-change vs cycle 0.
As for GGTGAA, the binding signal with SALL4 ZFC4 WT (HT-SELEX) is 0.8 ± 0.0301 fold-change vs cycle 0; in assay [1], 0.905 ± 0.0496 fold-change vs cycle 0; in assay [2], 0.952 ± 0.0511 fold-change vs cycle 0.
On to GTCTAA, for which the results for the binding signal (with SALL4 ZFC4 WT (HT-SELEX); in assay [1]; in assay [2]) were 1.16 ± 0.029 fold-change vs cycle 0, 1.28 ± 0.0593 fold-change vs cycle 0 and 1.27 ± 0.0407 fold-change vs cycle 0, respectively.
Take ACTCAG: the binding signal in the assay with SALL4 ZFC4 WT (HT-SELEX) turned out to be 0.865 ± 0.0453 fold-change vs cycle 0; in assay [1], 0.97 ± 0.0144 fold-change vs cycle 0; in assay [2] it was 0.994 ± 0.0115 fold-change vs cycle 0.
The matching figures for AGGTAC: 0.804 ± 0.0355 fold-change vs cycle 0, 0.942 ± 0.0186 fold-change vs cycle 0 and 0.9735 ± 0.00829 fold-change vs cycle 0.
In the same order, the values of CAAAGG are 0.765 ± 0.046 fold-change vs cycle 0, 0.898 ± 0.0341 fold-change vs cycle 0 and 0.935 ± 0.0222 fold-change vs cycle 0.
The matching figures for AGATCA: 1.29 ± 0.0762 fold-change vs cycle 0, 1.44 ± 0.0715 fold-change vs cycle 0 and 1.46 ± 0.0921 fold-change vs cycle 0.
For AACAGC, the binding signal turned out to be 0.555 ± 0.024 fold-change vs cycle 0 in the assay with SALL4 ZFC4 WT (HT-SELEX), 0.644 ± 0.0188 fold-change vs cycle 0 in assay [1] and 0.761 ± 0.0273 fold-change vs cycle 0 in assay [2].
ACCTGC: the binding signal was 0.368 ± 0.0272 fold-change vs cycle 0 with SALL4 ZFC4 WT (HT-SELEX), 0.391 ± 0.01 fold-change vs cycle 0 in assay [1] and 0.516 ± 0.075 fold-change vs cycle 0 in assay [2].
As for CTAGCA, the results for the binding signal (in the assay with SALL4 ZFC4 WT (HT-SELEX); in assay [1]; in assay [2]) were 0.695 ± 0.0294 fold-change vs cycle 0, 0.782 ± 0.0282 fold-change vs cycle 0 and 0.86 ± 0.0269 fold-change vs cycle 0, respectively.
As for ATATAG, the binding signal with SALL4 ZFC4 WT (HT-SELEX) amounted to 2.33 ± 0.245 fold-change vs cycle 0; in assay [1], 1.9 ± 0.143 fold-change vs cycle 0; in assay [2] it was 1.74 ± 0.201 fold-change vs cycle 0.
On to AATGAT, for which the binding signal with SALL4 ZFC4 WT (HT-SELEX) came to 2.25 ± 0.203 fold-change vs cycle 0; in assay [1], 2.15 ± 0.135 fold-change vs cycle 0; in assay [2], 1.94 ± 0.238 fold-change vs cycle 0.
The matching figures for AATGGA: 1.38 ± 0.0388 fold-change vs cycle 0, 1.47 ± 0.0617 fold-change vs cycle 0 and 1.39 ± 0.0841 fold-change vs cycle 0.
With GTCAGA, the binding signal with SALL4 ZFC4 WT (HT-SELEX) stood at 0.728 ± 0.0316 fold-change vs cycle 0; in assay [1], 0.836 ± 0.0595 fold-change vs cycle 0; in assay [2] it was 0.887 ± 0.0403 fold-change vs cycle 0.
As for CGAGTC, the binding signal amounted to 0.379 ± 0.0123 fold-change vs cycle 0 with SALL4 ZFC4 WT (HT-SELEX), 0.4362 ± 0.00406 fold-change vs cycle 0 in assay [1] and 0.578 ± 0.0547 fold-change vs cycle 0 in assay [2].
As to CTTAGA, the binding signal amounted to 1.28 ± 0.0284 fold-change vs cycle 0 with SALL4 ZFC4 WT (HT-SELEX), 1.45 ± 0.0641 fold-change vs cycle 0 in assay [1] and 1.36 ± 0.0933 fold-change vs cycle 0 in assay [2].
